The source of these data is the supplement of paper PMC6522484.

SMILES strings stand for the structures. ± gives the standard deviation of the averaged measurements.

The test system of test [1] is DLD1. In words: cell viability (CellTiter-Glo) relative to plate median (fraction of plate median); higher = more viable cells. As to conditions: 5 µM; treatment time 24 h; reporter: 7TFP. The method, boiled down: (§1)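 Values are well luminescence normalised to the plate median, from either a firefly luciferase or a CellTiterGlo readout on parallel plates. The cells, colorectal cancer lines stably transduced with lentiviral 7TFP or TCF4/Wnt firefly luciferase reporters, were treated with library compounds at a final 5 µM for 24 h. The mean of two independent replicates is listed.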

Test [2] relates to HCT116. The test is described as above. As to conditions: 5 µM; treatment time 24 h; reporter: TCF4/Wnt. An outline of the steps:
as §1

Test [3] relates to SW480. The test is described as above. To be noted: 5 µM; treatment time 24 h; reporter: 7TFP. An outline of the steps: as §1
Test [4] has as its system DLD1. In words: TCF/Wnt firefly luciferase reporter signal relative to plate median (fraction of plate median); higher = higher Wnt reporter signal. As to conditions: 5 µM; treatment time 24 h; reporter: 7TFP. The method, boiled down: as §1
In test [5] the test system is SW480. The description is as above. As to conditions: 5 µM; treatment time 24 h; reporter: 7TFP. An outline of the steps: as §1

With `CNS(=O)(=O)Cc1ccc2[nH]cc(CCN(C)C)c2c1`, the values for the cell viability in test [1], in test [2] and in test [3] were 1.08 ± 0.099, 1.07 ± 0.05 and 0.9885 ± 0.0078, respectively. The “TCF/Wnt firefly luciferase reporter signal” value in test [4] is 1.07 ± 0.099; in test [5], 1.07 ± 0.028.
For `O=C(O)CN(CCN(CC(=O)O)CC(=O)O)CC(=O)O.[Na+].[Na+].[Na+]`, in that order: 0.914 ± 0.021, 0.948 ± 0.088, 1.01 ± 0.035, 1.02 ± 0.12 and 1.11 ± 0.13.
Regarding `NC(=O)NO`, the results for the cell viability in test [1], in test [2] and in test [3] were 1.06 ± 0.09, 1.05 ± 0.042 and 1.09 ± 0.028, respectively. Besides, the “TCF/Wnt firefly luciferase reporter signal” value came out at 1.03 ± 0.11 in test [4] and 1.03 ± 0.12 in test [5].
For `NC(=O)N/N=C/c1ccc([N+](=O)[O-])o1`, in that order: 0.894 ± 0.04, 0.827 ± 0.13, 0.9805 ± 0.0064, 0.973 ± 0.11 and 1.08 ± 0.028.
On to `CC(=O)OC1CCC2(O)CC1(C)CCC1C2CC1(C)C` (stereo not given), for which the figures for the cell viability in test [1], in test [2] and in test [3] were 1.03 ± 0.014, 1.06 ± 0.05 and 1.05, respectively. Also, the entries for the “TCF/Wnt firefly luciferase reporter signal” value in test [4] and in test [5] were 0.9135 ± 0.0064 and 0.933 ± 0.057, respectively.
With `CN[C@@H]1[C@@H](O[C@H]2O[C@H](CO)[C@@H](N)[C@H](O)[C@H]2O)OC2C[C@@H](N)[C@@H](O[C@H]3[C@H](O)[C@@H](O)[C@H](N)C[C@@H]3N)OC2[C@@H]1O` (stereo not given in full), the cell viability was determined as 0.893 ± 0.0028 in test [1], 0.952 ± 0.03 in test [2] and 0.965 ± 0.037 in test [3]. Besides, the “TCF/Wnt firefly luciferase reporter signal” value in test [4] was determined as 1.08 ± 0.028; in test [5], 0.88 ± 0.11.
Taken in the same sequence, the figures for `C[C@H]1C[C@@H]2[C@H]([C@@H](O)C[C@@]3(C)[C@H]2CC[C@]3(O)C(=O)COC(=O)CCC(=O)O)[C@@]2(C)C=CC(=O)C=C12` were 0.918 ± 0.13, 1.01 ± 0.018, 0.921 ± 0.012, 0.964 ± 0.044 and 0.997 ± 0.061.
Taken in the same sequence, the figures for `O=C(O)CCCCCCCCCCCC[C@@H]1C=CCC1` were 1 ± 0.055, 1.03 ± 0.058, 0.966 ± 0.1, 1.15 ± 0.014 and 1 ± 0.096.
Taken in the same sequence, the figures for `COC(=O)N/N=C/c1c[n+]([O-])c2ccccc2[n+]1[O-]` were 0.917 ± 0.13, 0.998 ± 0.2, 0.974 ± 0.021, 0.919 ± 0.064 and 0.9245 ± 0.0092.
Take `CCOC(=O)C1=C(COCCN)NC(C)=C(C(=O)OC)C1c1ccccc1Cl` (stereo not given): the cell viability in test [1] is 0.998 ± 0.031; in test [2], 1.01 ± 0.097; in test [3] it was 1.03 ± 0.083. The “TCF/Wnt firefly luciferase reporter signal” value in test [4] amounted to 1.02 ± 0.11; in test [5] it was 1.04 ± 0.042.
Turning to `CC1(C)CC[C@]2(C)CC[C@]3(C)C(=CC[C@@H]4[C@@]5(C)CC[C@H](O)C(C)(C)[C@@H]5CC[C@]43C)[C@@H]2C1` [beta-AMYRIN], the cell viability was 1.01 ± 0.073 in test [1], 0.962 ± 0.016 in test [2] and 0.994 ± 0.093 in test [3]. The entries for the “TCF/Wnt firefly luciferase reporter signal” value in test [4] and in test [5] were 0.913 ± 0.016 and 0.9235 ± 0.0021, respectively.
With `CN(C)[C@@H]1C(O)=C(C(N)=O)C(=O)[C@@]2(O)C(O)=C3C(=O)c4c(O)ccc(Cl)c4[C@@H](O)[C@H]3C[C@@H]12`, the cell viability in test [1] was determined as 0.943 ± 0.025; in test [2], 0.96 ± 0.071; in test [3], 0.959 ± 0.0085. Also, the “TCF/Wnt firefly luciferase reporter signal” value in test [4] worked out at 0.924 ± 0.067; in test [5], 0.983 ± 0.039.
On to `CCOC(=O)CCC(=O)O[C@H]1[C@H](O[C@@H]2[C@@H](C)[C@H](O[C@H]3C[C@@](C)(OC)[C@@H](O)[C@H](C)O3)[C@@H](C)C(=O)O[C@H](CC)[C@@](C)(O)[C@H](O)[C@@H](C)C(=O)[C@H](C)C[C@@]2(C)O)O[C@H](C)C[C@@H]1N(C)C`, for which the cell viability was determined as 1.065 ± 0.0071 in test [1], 1.01 ± 0.096 in test [2] and 1.01 ± 0.021 in test [3]. In addition, the figures for the “TCF/Wnt firefly luciferase reporter signal” value in test [4] and in test [5] were 1.005 ± 0.0071 and 0.94 ± 0.025, respectively.
Taken in the same sequence, the figures for `COc1ccc(C2CNC(=O)C2)cc1OC1CCCC1` (stereo not given) were 0.992 ± 0.011, 0.989 ± 0.059, 0.968 ± 0.0099, 1.04 ± 0.18 and 1.06 ± 0.021.
